Data: PubChem BioAssay (NCATS)
Inconclusive results are not listed. Calls of active or inactive are those of the source. Calls follow the shape of the dose curve; as a rule, active = well fitted curve in the direction sought with a large enough effect; inconclusive = small, poorly fitted or top-dose-only effect, or another doubt; inactive = no such curve, though single readings can be large; an effect the other way counts as inactive or inconclusive.

How the values were obtained:
[1] = target: Glutathione peroxidase 1 (Homo sapiens) (UniProt P07203); test: Primary qHTS Assay for Inhibitors of Recombinant Selenoprotein Glutathione Peroxidase 1 (GPX1) (AID 1845191); also: nearly all actives have a fitted effect of over 65% in size; as to activity, negative = inhibition: % is scaled to controls: 0 for no effect and ±100 for the full control effect
Outline: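 GR-coupled readout: NADPH consumption tracked by fluorescence, ex 340/em 450 nm, at t=0 and after 15 min at RT. Final mix 10 nM GPX1, 1 mM GSH, 0.5 mM CHP, 0.5 mM NADPH, 100 nM GR, 0.01% BSA, following 30 min enzyme–compound preincubation.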

[2] = target: Phospholipid hydroperoxide glutathione peroxidase GPX4 (Homo sapiens) (UniProt P36969); test: Primary qHTS Assay for Inhibitors of Recombinant Selenoprotein Glutathione Peroxidase 4 (GPX4) (AID 1845192); also: nearly all actives have a fitted effect of over 65% in size; as to activity change, negative = inhibition: series mostly up to about 50 µM; % is scaled to controls: 0 for no effect and ±100 for the full control effect
Outline: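 Steps: GPX4 plus compound, 30 min RT; add GR/GSH/NADPH master mix; start with cumene hydroperoxide; read 340/450 nm fluorescence at 0 and 15 min. Finals were 200 nM GPX4, 1 mM GSH, 0.5 mM CHP, 0.5 mM NADPH, 100 nM GR.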

[3] = target: Luciferin 4-monooxygenase (Photinus pyralis) (UniProt P08659); test: Primary firefly luciferase (FLuc) qHTS assay for identification of artifact compounds. (AID 1845220); also: nearly all actives have a fitted effect of over 60% in size;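 as to activity change, negative = inhibition: series mostly up to about 54 µM; plate controls were DMSO vehicle for no effect and no enzyme for full effect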
Outline: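 D-luciferin and ATP (10 uM each, final) in Tris acetate buffer pH 7.6 were incubated with compounds for 15 min at room temperature. The reaction was started with 10 nM Photinus pyralis luciferase and luminescence read after 5 min. Percent inhibition was fitted to a 4-parameter Hill equation.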

[4] = Primary fluorescence-based thiol-reactive (MSTI) qHTS assay for identification of artifact compounds. (AID 1845221); also: nearly all actives have a fitted effect of over 65% in size; also: potency is read from the fitted curve at half-maximal effect;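 as to activity change, negative = thiol reactive: series mostly up to about 54 µM; thiol-reactive compounds lower the probe fluorescence signal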
Outline: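 qHTS titration of compound; 4 uM MSTI, PBS pH 7.4, 2% DMSO; 1 h RT, dark; fluorescence 525/598 nm; normalized to Acetyl-MSTI and MSTI; 4-parameter Hill fit.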

[5] = tested on: Nanoluciferase (engineered Oplophorus gracilirostris luciferase); test: Primary Nanoluciferase (NLuc) qHTS assay for identification of artifact compounds. (AID 1845222);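 also: series mostly up to about 54 µM; 0% = DMSO and -100% = no enzyme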
Outline: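 Diluted conditioned medium from NLuc-expressing S16 cells treated with compounds for 15 min at room temperature, then Nano-Glo substrate added; luminescence read after 5 min. Percent inhibition versus no-enzyme and DMSO controls fitted to 4-parameter Hill equation.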

[6] = Primary redox qHTS assay for identification of artifact compounds. (AID 1845223);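 also: 0% = DMSO and 100% = reference compound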
Outline: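 Redox-cycling detection via DTT (250 uM final) oxidation coupled to Amplex Red (25 uM)/HRP (250 mU/mL) in HBSS. 15 min preincubation plus 30 min after DTT, room temperature. Ex/Em 525/598 nm; 4-parameter Hill fit against DMSO and 10 uM DA3003.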

Sequence of Phospholipid hydroperoxide glutathione peroxidase GPX4 (Homo sapiens) (P36969 whole entry, looked up): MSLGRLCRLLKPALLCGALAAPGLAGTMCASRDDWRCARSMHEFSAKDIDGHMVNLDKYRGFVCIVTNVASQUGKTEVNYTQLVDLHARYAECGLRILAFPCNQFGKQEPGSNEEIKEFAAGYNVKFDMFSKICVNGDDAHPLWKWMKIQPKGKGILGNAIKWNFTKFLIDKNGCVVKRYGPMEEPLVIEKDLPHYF
Sequence of Glutathione peroxidase 1 (Homo sapiens) (P07203 whole entry, looked up): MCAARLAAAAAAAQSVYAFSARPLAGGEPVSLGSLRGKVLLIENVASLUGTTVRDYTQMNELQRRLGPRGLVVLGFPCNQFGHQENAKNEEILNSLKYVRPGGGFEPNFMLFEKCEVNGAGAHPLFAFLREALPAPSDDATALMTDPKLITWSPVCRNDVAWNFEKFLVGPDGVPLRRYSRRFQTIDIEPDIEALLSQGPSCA

O=C(c1cc(Cc2n[nH]c(=O)c3ccccc23)ccc1F)N1CCCNCC1
inactive: Potency [1] | Potency [2] | Potency [3] | Potency [4] | Potency [5] | Potency [6]

Cc1c(C2=CCN(C(=O)N(C)C(C)C)CC2)nnn1-c1cccnc1F
inactive: Potency [1] | Potency [2] | Potency [3] | Potency [4] | Potency [5] | Potency [6]

C=C(C)C1=C[C@@]2(C)C(=CC1=O)CC[C@@H](O)[C@@H]2C
inactive: Potency [1] | Potency [2] | Potency [3] | Potency [4] | Potency [5] | Potency [6]

Cc1ccc(-c2ncc[nH]2)cc1NC(=O)c1ccc(OCc2ccccn2)cc1
inactive: Potency [1] | Potency [2] | Potency [3] | Potency [4] | Potency [5] | Potency [6]

COc1ccc(-c2csc(NC(=O)[C@H]3CCCCN3S(=O)(=O)c3ccc(C)cc3)n2)cc1
inactive: Potency [1] | Potency [2] | Potency [3] | Potency [4] | Potency [5] | Potency [6]

FC(F)(F)c1ccc(/C=C/c2nc(COc3ccc(CCCCn4ccnn4)cc3)co2)cc1
inactive: Potency [1] | Potency [2] | Potency [3] | Potency [4] | Potency [5] | Potency [6]

CC(C)n1nc(C#Cc2ccccc2)c2c(N)ncnc21
inactive: Potency [1] | Potency [2] | Potency [3] | Potency [4] | Potency [5] | Potency [6]

CC1CC(=O)C2=C(C1)C1OC1C1(O)C2C(=O)c2cccc(O)c2C1O (stereo not drawn)
active: Potency [4] 6.56 µM
inactive: Potency [1] | Potency [2] | Potency [3] | Potency [5] | Potency [6]

C[C@H](CN(C)C)Oc1nc(Nc2cc3cccc(Cl)c3cn2)cnc1C#N
inactive: Potency [1] | Potency [2] | Potency [3] | Potency [4] | Potency [5] | Potency [6]

COc1ccc(CN2CCN(C(=O)CCNC(=O)c3ccc(C(C)(C)C)cc3)CC2)cc1
inactive: Potency [1] | Potency [2] | Potency [3] | Potency [4] | Potency [5] | Potency [6]

C=C(C)C(=O)OC1CC2(C)OC(=CC2=O)C(=C)CC2OC(=O)C(=C)C12 (stereo not drawn)
inactive: Potency [1] | Potency [2] | Potency [3] | Potency [4] | Potency [5] | Potency [6]

CCC(C)/C=C(C)/C=C/C1=CC2=CC(=O)C3(C)OC(C)(O)C(C(=O)OC)C3C2=CO1 (stereo not drawn)
inactive: Potency [1] | Potency [2] | Potency [3] | Potency [4] | Potency [5] | Potency [6]

C=C1C(=O)O[C@@H]2[C@H]1CC[C@H](C)[C@]1(CCC(=O)O1)C2(C)O (stereo partly drawn)
inactive: Potency [1] | Potency [2] | Potency [3] | Potency [4] | Potency [5] | Potency [6]

CC1=CC2/C=C(\C)CCC3OC(C)(C)OC3CCC(=O)C23C(=O)NC(CC(C)C)C3C1C (stereo not drawn)
inactive: Potency [1] | Potency [2] | Potency [3] | Potency [4] | Potency [5] | Potency [6]

C=C1C(=O)O[C@@H]2[C@H]3C(C)=CC(=O)C3=C(C)CC[C@@H]12
inactive: Potency [1] | Potency [2] | Potency [3] | Potency [4] | Potency [5] | Potency [6]

COc1c2c(nc3occc13)C(CC=C(C)C)(OC)C(O)CC2 (stereo not drawn)
inactive: Potency [1] | Potency [2] | Potency [3] | Potency [4] | Potency [5] | Potency [6]

CC(C)c1noc(C2CCN(c3ncnc(Nc4ccc(S(C)(=O)=O)cc4F)c3[N+](=O)[O-])CC2)n1
inactive: Potency [1] | Potency [2] | Potency [3] | Potency [4] | Potency [5] | Potency [6]

CNc1ccc([N+](=O)[O-])c(Nc2ccc3[nH]ncc3c2)n1
inactive: Potency [1] | Potency [2] | Potency [3] | Potency [5] | Potency [6]
active: Potency [4] 4.74 µM

Cc1cccc(N2CCN(C(=O)c3cc(S(=O)(=O)N(C)C)ccc3N3CCCC3)CC2)c1C
inactive: Potency [1] | Potency [2] | Potency [3] | Potency [4] | Potency [5] | Potency [6]

CCC(C)(OC(C)=O)C(=O)O[C@H]1[C@H](OC(C)=O)[C@]2(CO)[C@H](O)[C@H](O)[C@]3(C)C(=CCC4[C@@]5(C)CC[C@H](O[C@@H]6O[C@H](C(=O)O)[C@@H](O)[C@H](O[C@@H]7OC[C@H](O)[C@H](O[C@@H]8OC[C@H](O)[C@H](O)[C@H]8O)[C@H]7O)[C@H]6O[C@@H]6O[C@H](CO)[C@@H](O)[C@H](O)[C@H]6O)C(C)(C)C5CC[C@]43C)[C@@H]2CC1(C)C (stereo partly drawn)
inactive: activity, negative = inhibition [1] -12.6% [at 9.52 µM] | activity change, negative = inhibition [2] -15.3% [at 9.73 µM] | activity change, negative = inhibition [3] -11% [at 11.6 µM] | activity change, negative = thiol reactive [4] 202% [at 11.5 µM] | activity, negative = inhibition [5] -1.71% [at 11.6 µM] | redox activity (% of DA3003) [6] 22% [at 11.5 µM]

COc1ccc(C2(N(C)C(=O)c3ccc(NC(=O)c4ccco4)cc3)CCOCC2)cc1
inactive: Potency [1] | Potency [2] | Potency [3] | Potency [4] | Potency [5] | Potency [6]

COc1cc2ncnc(Oc3ccc(CC(=O)Nc4cnn(C(C)C)c4)cc3)c2cc1OC
inactive: Potency [1] | Potency [2] | Potency [3] | Potency [4] | Potency [5] | Potency [6]

C=CC(=O)Nc1cc(-n2c(=O)ccc3cnc4ccc(-c5ccc(NS(C)(=O)=O)cc5)cc4c32)ccc1C
inactive: Potency [1] | Potency [2] | Potency [3] | Potency [4] | Potency [5] | Potency [6]
